# Laboratory results reported in the supplement of paper PMC5499739.
# In all, about 16,000 sequences were measured (“Z-score”: median about -0.37, highest 2% from about 3.1 on). The list comes from a sample in which the highest values are over-represented; it also holds similar and randomly drawn sequences.
# System: RBM10 RRM1-ZnF-RRM2 (GST-tagged construct)
# Assay: RNAcompete 7-mer binding Z-score; higher = stronger binding preference
# Protocol: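 RNAcompete: 20 pmol GST-tagged RBM10 RNA-binding constructs were incubated with a designed RNA pool of about 241,000 sequences up to 41 nt (1.5 nmol) on glutathione beads for 30 min at 4 °C and washed. Bound RNAs were identified by microarray hybridisation. Each RNA 7-mer is scored by a one-sided Z-score of its enrichment, computed over probes that contain the 7-mer within longer pool sequences.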
row,Sequence,RNAcompete 7-mer binding Z-score
1,UGGUGAA,1.22
2,GUUGGGA,3.05
3,GAUACUG,-0.118
4,AUGGUGC,0.789
5,UUUGAGU,-0.213
6,CAUGGCC,-0.344
7,ACGAGGU,1.36
8,AUGGAGU,2.24
9,CGGAGCA,1.02
10,CUAAGGG,1.35
11,GAUAUUG,0.283
12,CUAUGGG,1.08
13,CUCGGGA,0.228
14,AAUAGGU,1.27
15,AGAAAGG,4.73
16,UCGGCUA,-0.537
17,GGAUGGU,3.73
18,CGAGCGG,3.33
19,GAGCCCC,-0.581
20,CGGGGAA,2.76
21,AAGGGUC,2.01
22,GUGGGGC,3.47
23,GAUCGUU,-0.464
24,ACGAGGC,0.742
25,GGUGGUU,2.03

row,Sequence,RNAcompete 7-mer binding Z-score
1,CGCGGGG,2.32
2,CGCAAGG,0.341
3,GCAGGGC,1.51
4,UCCUGAC,-0.788
5,CCGGGGU,1.71
6,AACUCGU,-0.861
7,AGUAAGA,0.541
8,UUGGUGG,2.09
9,AGUCCUC,-0.708
10,AUUCCCC,-0.613
11,AGGAGGU,2.71
12,AGCAAGU,-0.0343
13,AAUAGGA,1.57
14,GGGGGGC,2
15,AGGAUGC,0.887
16,GGGGAAA,3.02
17,CAAUGGG,3.4
18,CAGUGGG,2.93
19,AAGUCUU,-0.697
20,GGUAUGU,1.33
21,ACCAGGC,-0.136
22,GGGAGGG,4.06
23,ACUAACG,-0.409
24,GAACGGG,4.29
25,GCGGUGU,0.96

row,Sequence,RNAcompete 7-mer binding Z-score
1,CUCACAG,-0.351
2,UGAGCGG,2.06
3,AAGGGCU,1.39
4,ACCAGGU,0.399
5,UUUGAUG,-0.358
6,GUGGGCG,3.37
7,GAGCGGU,1.51
8,CGGGAUG,2.31
9,GUAGGGC,2.85
10,AAAGGCU,0.796
11,AUGGGAC,2.47
12,AAAUGGC,1.42
13,GGAACGG,4.03
14,GGUGGGC,3.19
15,GUGAGGC,1.86
16,AAAUGGG,4.04
17,AAGGGGG,3.91
18,GGGAAGU,2.76
19,GAGGAGG,2.99
20,AAGGGUU,3.94
21,GUCGUCU,-0.417
22,GCCGGGG,1.4
23,GUCUAAC,-0.486
24,AUGGGUC,2.15
25,AGUAAGU,0.188

row,Sequence,RNAcompete 7-mer binding Z-score
1,CCGGGGG,1.4
2,UGCGCUU,-0.744
3,GGCAUGC,0.228
4,UAGACGC,-0.333
5,AUCGCAA,-0.388
6,GAAGGAC,2.8
7,AAAGGUA,3.53
8,ACGAUAC,-0.413
9,CGGGGGA,2.53
10,CUGGGAG,1.4
11,GCCAGCA,-0.205
12,AAGUGGU,1.6
13,UGGUGGG,4.04
14,CGAGAGG,1.46
15,CCACGCA,-0.664
16,CGGAAGG,2.53
17,GAUAUAG,0.734
18,GGCAUGA,0.876
19,UGUAAAG,0.257
20,AGGGGCG,2.07
21,GAAGGGC,3.32
22,AAGGAGU,3.12
23,GGAUGGA,3.36
24,GCGUGGG,3.66
25,GUAGAGG,4.02

row,Sequence,RNAcompete 7-mer binding Z-score
1,GACGGGU,2.37
2,AGAGCGG,1.46
3,AGGCCUG,-0.632
4,GGAAAUC,0.931
5,UGAGGCU,0.315
6,GUGGGAU,3.57
7,AGGGUGA,4.25
8,CGAGGGC,1.41
9,UCAGGGG,1.46
10,ACGCUUU,-0.865
11,UAGGCGG,1.79
12,UGAGGGU,3.92
13,AGGGUUC,0.996
14,GGAGCGG,4.19
15,CUGGCGG,0.541
16,CCGCUAC,-0.868
17,AUGUGGG,3.6
18,UGGAUGC,0.778
19,UUGAGGG,3.15
20,ACAGUAA,0.0677
21,AUCACCU,-0.876
22,CGAUAUC,-0.5
23,GAGUAGU,0.68
24,GCGUAGG,2.21
25,CGGGGUU,2.23

row,Sequence,RNAcompete 7-mer binding Z-score
1,GGUUAGG,4.22
2,GUAAAAG,0.767
3,AAAGGGU,4.71
4,CACGUUA,-0.406
5,GGGUAGC,2.69
6,CUUGGUC,-0.821
7,GGGUAAA,3.9
8,AAAAGGU,2.52
9,GGGAAGA,3.65
10,AAGGUGU,2.26
11,CCGUUGG,0.228
12,UGGUAAG,1.73
13,AGGUGGA,3
14,UGGGUUG,2.56
15,GAACAGA,0.745
16,AAAGGGC,2.89
17,AACCCUU,-1.03
18,GGUCAGC,0.716
19,UAAGGAU,1.55
20,GGUUGGC,2.03
21,GUAAAAA,0.253
22,CGGUGGU,1.62
23,UUCGGGA,0.734
24,GGCGAAA,1.35
25,GUGUAAG,1.28

row,Sequence,RNAcompete 7-mer binding Z-score
1,ACAUGGA,1.76
2,GCGGUGG,3.01
3,AAUGCGA,0.286
4,UUGAGCA,-0.165
5,UCUUUUG,-0.632
6,GAUGGGC,2.09
7,GUAUGGA,2.44
8,GAGCGGA,3.55
9,GCUGGGA,1.69
10,GAGGGCG,2.81
11,UAAGGGG,3.11
12,GGUUGGG,4.42
13,GCAGGAU,1.22
14,GGGAUAC,2.71
15,GGCGGGC,1.97
16,GGGGUGG,4.09
17,GGGAUGA,3.59
18,AGAAUGU,0.184
19,UGCUGCG,-0.34
20,CACGUGC,-0.428
21,GUAGUCU,-0.256
22,GGGGUUA,3.07
23,UAAUGGG,2.89
24,CGACGGG,2.14
25,UACCCCU,-0.65

row,Sequence,RNAcompete 7-mer binding Z-score
1,CGGGGUC,1.9
2,CGAACUC,-0.719
3,CGAGGUU,0.727
4,GUCGUCC,-0.377
5,UAGGGGC,2.34
6,CAUAGGA,0.756
7,UUGGGGU,2.84
8,UCAUAUC,-0.613
9,GCGGCUA,0.21
10,ACAGGGG,3.19
11,GUGUUCA,-0.442
12,ACGGCGG,1.11
13,CUGAUAA,-0.566
14,GUGGGUG,3.76
15,UUGACGG,0.399
16,ACCGUAG,-0.147
17,AAGGAAA,3.21
18,GGCGGCA,1.12
19,AGGCCUC,-0.828
20,AUUGGUG,1.84
21,AUGGCGU,0.705
22,CAACUAC,-0.628
23,GUUCUAC,-0.759
24,UCAGAGU,0.0786
25,AGUCGAC,0.00944

row,Sequence,RNAcompete 7-mer binding Z-score
1,AAAGCAA,0.563
2,GGGUCUG,0.993
3,CGGAGGU,2.46
4,GGAUUGG,3.28
5,GGGAAUA,3.15
6,CCGUUAA,-0.77
7,GUAAGGA,3.28
8,GGGUGCA,3
9,GUUAACU,-0.398
10,UUUAGGG,1.51
11,GGAAUGG,4.19
12,CGCGUGG,1.41
13,GAGCGGC,1.42
14,GGGCAGA,2.25
15,AACCAGU,-0.235
16,CAUGUGU,-0.151
17,GGGUAGU,3.17
18,CGAUAAU,-0.256
19,GAUAUGC,-0.078
20,AUCGGUG,0.691
21,CGGAAAG,1.91
22,GAACGGU,1.56
23,UCGCGUU,-0.602
24,CGGUAGA,1.01
25,AAAUGGU,2.73

row,Sequence,RNAcompete 7-mer binding Z-score
1,CGGUGGG,3.18
2,GGGGAAG,3.91
3,GGUGGAA,3.71
4,GGGUGUA,3.09
5,ACUUCUU,-0.952
6,GGGGGCG,2.58
7,UUACUGC,-0.799
8,GCACUAG,-0.0161
9,GCACGGU,0.519
10,GGGAACA,3.06
11,GUAAGUC,-0.0743
12,UAGGCUA,0.392
13,GGAGGUG,3.64
14,AGGGGUG,3.14
15,GGUUGGU,1.94
16,AGAGGGC,1.02
17,CAUCCCA,-0.486
18,GUGGGUA,3.07
19,UGCAGGG,2.53
20,GCUCGCA,-0.373
21,AGGCCCG,-0.759
22,AUGGGUA,3.71
23,GGAGUGA,2.63
24,AUGGGUG,3.74
25,UAGAUGG,2.16

row,Sequence,RNAcompete 7-mer binding Z-score
1,UAAUAGG,0.742
2,AGGUUAC,0.538
3,AGGGCGG,2.23
4,GCGACGC,-0.253
5,GGGUAGG,4.42
6,UGAUAUA,-0.366
7,GCUCGUU,-0.577
8,CGGAAAA,0.854
9,CAAAGAU,-0.282
10,GGCGGGG,3.64
11,UAGAAGA,0.348
12,UCAACGC,-0.584
13,ACGCAAC,-0.479
14,CGCUUUC,-0.77
15,UGGGGUA,3.36
16,GGUAAUU,0.789
17,CUGGGGU,1.79
18,UGAGCCC,-0.435
19,CCGUAUC,-0.876
20,GAGGUAA,2.53
21,AGGUGAU,1.62
22,UCAAUUC,-0.752
23,CUGAGGG,1.53
24,AGGAUAG,2.21
25,AGGGAGG,3.18

row,Sequence,RNAcompete 7-mer binding Z-score
1,AGGGGAC,1.97
2,AUCUCUG,-0.846
3,UUGGGUG,3.43
4,UGGGGCC,0.76
5,AUGUGGC,0.84
6,GACAAGC,-0.0233
7,CGGGAAC,1.5
8,UUUCGAU,-0.664
9,CCACUCG,-0.73
10,UCCCGUU,-0.799
11,AAAAGGA,3.25
12,CGCAACU,-0.825
13,UAUGAAC,-0.195
14,GCUUAAG,-0.439
15,CUGGGGA,1.32
16,GGGUGGA,4.54
17,CAGAAGG,2.37
18,GGGGUAU,2.98
19,UUUGCAA,-0.602
20,UCAACCC,-0.752
21,AAUAGGG,3.5
22,AAUGGGA,4.69
23,UGGUUGA,1.31
24,AAGGGCA,3.44
25,UGCAUAU,-0.49

row,Sequence,RNAcompete 7-mer binding Z-score
1,GAGGUGU,2.31
2,CUAGGGG,1.97
3,ACAAGGG,3.52
4,UGGGUAC,2.59
5,UCGGAAC,0.0532
6,UUACAUU,-0.686
7,CACGGGG,2.77
8,UGAGCAU,-0.0634
9,GGUGGGU,3.47
10,AAGGAUA,2.92
11,AUCGAGA,0.352
12,CGAAUAA,-0.224
13,AGGGGGG,2.05
14,AAGGAAC,2.66
15,UGAUGGU,1.26
16,UGUAACU,-0.358
17,GUGACGA,0.68
18,UUCUUAU,-0.744
19,GUAAGGC,2.12
20,GUUAUCU,-0.395
21,AUGGAGA,2.59
22,CCGUUUU,-1.01
23,AAGGAGA,3.18
24,CGUCUUU,-0.613
25,GGGUUGG,4.05

row,Sequence,RNAcompete 7-mer binding Z-score
1,UCUAAUG,-0.577
2,ACGGGUC,1.42
3,GGUUUGU,0.811
4,UGGGAUU,1.63
5,CGUCAUA,-0.519
6,GACGGGG,2.79
7,AAGGGGA,4.44
8,CUUUAGG,-0.369
9,UUGGGUC,1.03
10,UAUGUCC,-0.785
11,AGGAAGU,1.21
12,UUGUGGG,2.44
13,GAGGGAU,3.31
14,UUCGUCG,-0.3
15,AAACUUU,-0.752
16,CAAGGUG,2.13
17,AGAAUGG,3.51
18,GCGGUAU,0.574
19,CUUAAAC,-0.646
20,GUCUAUA,-0.479
21,ACGGGAA,2.76
22,UGUGGGG,3.75
23,GGCCGCC,-0.683
24,GGCGAGC,1.87
25,UGGUAGU,0.585

row,Sequence,RNAcompete 7-mer binding Z-score
1,GAAGGUA,4.04
2,AAAGGAC,2.6
3,GGGGUAA,3.5
4,GAGUCCU,-0.453
5,AGGGGGC,1.4
6,GCCUAUU,-0.901
7,GGGCAGG,3.39
8,CCGAACU,-0.839
9,AAAGGGA,4.13
10,AAAAUGG,2.68
11,GCGGGAA,2.5
12,CUUCCUU,-0.759
13,AGGCGUA,0.716
14,GUGGAGC,2.47
15,UAAGGGC,1.51
16,GUGGUGG,3.78
17,CAAGGAA,1.77
